PubChem BioAssay (NCATS)
Inconclusive results are not listed. Active and inactive are the calls of the source. Unless noted, calls come from the whole dose curve; as a rule, active = well fitted curve in the direction sought with a large enough effect; inconclusive = small, poorly fitted or top-dose-only effect, or another doubt; inactive = no such curve, though single readings can be large; an effect the other way counts as inactive or inconclusive.

Key:
[1] = Stat Signaling Pathway (AID 446; active = well fitted curve in either direction with a large enough effect, not every such curve was filed as active;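 note: ME-180 cervical cancer cells given 40 pM IL-6 alongside compound; SIE-controlled beta-lactamase reporter measured as 460/530 nm FRET emission ratio; % is set by controls: 0 for no effect and ±100 for the full control effect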)
Method in brief: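 Emission at 460 and 530 nm (excitation 405 nm) reports SIE-controlled beta-lactamase in ME-180 cells. Cells received compound with 40 pM IL-6 for 5 hrs at 37 C; data scaled between 300 pM IL-6 and 125 nM JAK-inhibitor controls.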

[2] = target: Glucocorticoid receptor (Homo sapiens) (UniProt P04150); test: GR-GFP Redistribution (AID 450;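 active = compounds whose dose series gives a full or clear partial fitted curve of increased nuclear translocation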; note: potency is the fitted concentration of half-maximal effect); details: U2OS GR-GFP nuclear translocation, laser cytometry, 2 h
[3] = target: Glucocorticoid receptor (Homo sapiens) (UniProt P04150); test: GR-EFC Redistribution (AID 451; calls by dose curve; note: potency is the fitted concentration of half-maximal effect); details: CHO-K1 GR-EFC translocation, beta-gal luminescence, 2 h
Method in brief: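 CHO-K1 cells expressing nuclear EA and GR-ED fragments of b-gal; compounds titrated up to 46 uM final, 2 h at 37 C. GR nuclear translocation read as complemented b-gal luminescence after 1 h RT detection.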

[4] = target: 3',5'-cyclic-AMP phosphodiesterase 4B (Homo sapiens) (UniProt Q07343); test: qHTS Assay for Inhibitors of PDE-IV (AID 607; active = well fitted activation curve with a large enough effect in the main read-out, with a control signal flat, not every such curve was filed as active; note: % of control where 0% means no effect)
Method in brief: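 The readout is membrane depolarisation from a cAMP-sensing CNG channel, detected with a potential dye at ex 535/em 590. Cells were HEK293-derived (endogenous PDE-IV) at 1000 cells/well, titrated up to 22.9 uM final.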

[5] = qHTS Assay for Lipid Storage Modulators (AID 1519; calls by dose curve; for activity change, negative = inhibition: % is set by controls: 0 for no effect and ±100 for the full control effect); details: Drosophila S3 cells, BODIPY lipid droplet/cell ratio, laser cytometry, cells loaded with oleic acid
Method in brief: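 Cells seeded at 5,000 per well were treated with compounds over a concentration series and loaded with oleic acid (400 uM, as added). Lipid droplet fluorescence (488 nm excitation, 500-530 nm channel) was read by laser-scanning cytometry and normalized to 20 uM Triacsin C.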

[6] = target: Ubiquitin carboxyl-terminal hydrolase 1 (Homo sapiens) (UniProt O94782); test: Inhibitors of USP1/UAF1: Pilot qHTS (AID 504865);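 note: rhodamine fluorescence freed from ubiquitin-rhodamine substrate followed over time; top concentration of the series differs between compounds; % is set by controls: 0 for no effect and ±100 for the full control effect; nearly all actives have a fitted effect of over 35% in size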
Method in brief: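 Enzyme-free wells gave the negative control, while test wells held 1nM USP1/UAF1 preincubated with compound for 15 min at room temperature. Ub-Rho at 150nM final started the reaction, and fluorescence at 480/540 nm was recorded kinetically.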

[7] = S16 Schwann cell viability assay (CellTiter-Glo assay) (AID 624031);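 note: native untransfected S16 rat Schwann cells; cellular ATP luminescence as a viability measure; plate controls were DMSO-treated cells for no effect and cell-free wells for full effect; nearly all actives have a fitted effect of over 70% in size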
Method in brief: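 Following overnight culture in 10% FBS DMEM, parental S16 rat Schwann cells are dosed for 24 h at 37 °C. Viability is read as CellTiter-Glo luminescence and expressed as % activity relative to DMSO (0%) and no-cell wells.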

[8] = qHTS profiling for inhibitors of Plasmodium falciparum proliferation (AID 504749); note: nearly all actives have a fitted effect of over 60% in size; note: potency is the fitted concentration of half-maximal effect;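 for activity, negative = inhibition: 0% = DMSO vehicle and full inhibition = artemisinin control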; details: P. falciparum in erythrocytes, SYBR Green DNA, 72 h
Method in brief: (§1)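 SYBR Green fluorescence (ex 485 nm, em 535 nm) reports parasite DNA after 72 h compound exposure of infected red cells at 0.3% parasitemia, 2.5% hematocrit; signal normalized to 0.29 uM artemisinin and vehicle wells.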

[9] = tested on: CP192; test: as above; details: P. falciparum in erythrocytes, SYBR Green DNA, 72 h; series mostly up to 12.8 µM
Method in brief: as §1

[10] = tested on: CP201; test: as above; details: P. falciparum in erythrocytes, SYBR Green DNA, 72 h; series mostly up to 12.8 µM
Method in brief: as §1

[11] = tested on: CP262; test: as above; details: P. falciparum in erythrocytes, SYBR Green DNA, 72 h; series mostly up to 12.8 µM
Method in brief: as §1

[12] = tested on: CP269; test: as above; details: P. falciparum in erythrocytes, SYBR Green DNA, 72 h; series mostly up to 12.8 µM
Method in brief: as §1

[13] = tested on: CP305; test: as above; details: P. falciparum in erythrocytes, SYBR Green DNA, 72 h; series mostly up to 12.8 µM
Method in brief: as §1

[14] = tested on: CP315; test: as above; details: P. falciparum in erythrocytes, SYBR Green DNA, 72 h; series mostly up to 12.8 µM
Method in brief: as §1

[15] = tested on: CP325; test: as above; details: P. falciparum in erythrocytes, SYBR Green DNA, 72 h; series mostly up to 12.8 µM
Method in brief: as §1

[16] = tested on: CP329; test: as above; details: P. falciparum in erythrocytes, SYBR Green DNA, 72 h; series mostly up to 12.8 µM
Method in brief: as §1

[17] = tested on: FAB9; test: as above; details: P. falciparum in erythrocytes, SYBR Green DNA, 72 h; series mostly up to 12.8 µM
Method in brief: as §1

[18] = tested on: JCK; test: as above; details: P. falciparum in erythrocytes, SYBR Green DNA, 72 h; series mostly up to 12.8 µM
Method in brief: as §1

[19] = tested on: PC49; test: as above; details: P. falciparum in erythrocytes, SYBR Green DNA, 72 h; series mostly up to 12.8 µM
Method in brief: as §1

[20] = target: Mitogen-activated protein kinase 10 (Mus musculus) (UniProt Q61831); test: JNK3 AlphaScreen Assay (AID 530; active = well fitted curve in either direction with a large enough effect, not every such curve was filed as active;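 note: kinase came from lysate of stimulated human HepG2 cells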; note: potency is the fitted concentration of half-maximal effect;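 for activity change, negative = inhibition: signal reports phosphorylation of biotinylated GST-cJun 1-79 at Ser73 with 10 µM ATP; % is set by controls: 0 for no effect and ±100 for the full control effect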)
Method in brief: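 HepG2 lysate (IL-1b/TNFa pre-activated) + biotin-GST-cJun 1-79 + anti-pSer73 cJun; cpd titration, 15 min RT; ATP 10 uM start; Tris pH 7.6, MgCl2, DTT, vanadate; beads in EDTA buffer; AlphaScreen.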

[21] = measured here: cell count channel max response
[22] = measured here: lipid channel max response
[23] = at 12.8 µM (top of the series), parasite line A
[24] = at 12.8 µM (top of the series), parasite line B

Glucocorticoid receptor (Homo sapiens), sequence (P04150 whole entry, looked up, the tested form may be a part): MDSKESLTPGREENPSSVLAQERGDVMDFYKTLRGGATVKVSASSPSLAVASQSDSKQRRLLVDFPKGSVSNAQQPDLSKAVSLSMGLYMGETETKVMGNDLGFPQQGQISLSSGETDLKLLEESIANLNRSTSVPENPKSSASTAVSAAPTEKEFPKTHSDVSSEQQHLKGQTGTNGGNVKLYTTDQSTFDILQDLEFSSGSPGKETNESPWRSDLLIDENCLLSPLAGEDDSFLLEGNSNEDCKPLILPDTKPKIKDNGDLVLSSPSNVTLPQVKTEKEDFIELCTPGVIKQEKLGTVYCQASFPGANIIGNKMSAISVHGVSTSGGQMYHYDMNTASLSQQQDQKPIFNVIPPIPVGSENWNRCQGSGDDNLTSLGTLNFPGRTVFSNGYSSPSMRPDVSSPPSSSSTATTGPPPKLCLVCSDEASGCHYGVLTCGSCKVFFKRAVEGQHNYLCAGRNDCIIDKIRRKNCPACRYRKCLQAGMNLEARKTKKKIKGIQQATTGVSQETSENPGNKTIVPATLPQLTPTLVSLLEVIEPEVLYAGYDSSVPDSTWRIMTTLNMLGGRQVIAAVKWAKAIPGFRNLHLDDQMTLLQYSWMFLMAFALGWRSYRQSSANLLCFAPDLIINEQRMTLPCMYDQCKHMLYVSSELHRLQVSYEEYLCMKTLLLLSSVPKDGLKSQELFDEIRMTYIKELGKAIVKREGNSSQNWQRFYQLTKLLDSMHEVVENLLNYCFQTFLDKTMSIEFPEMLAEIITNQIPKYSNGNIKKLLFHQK
Ubiquitin carboxyl-terminal hydrolase 1 (Homo sapiens), sequence (O94782 whole entry, looked up): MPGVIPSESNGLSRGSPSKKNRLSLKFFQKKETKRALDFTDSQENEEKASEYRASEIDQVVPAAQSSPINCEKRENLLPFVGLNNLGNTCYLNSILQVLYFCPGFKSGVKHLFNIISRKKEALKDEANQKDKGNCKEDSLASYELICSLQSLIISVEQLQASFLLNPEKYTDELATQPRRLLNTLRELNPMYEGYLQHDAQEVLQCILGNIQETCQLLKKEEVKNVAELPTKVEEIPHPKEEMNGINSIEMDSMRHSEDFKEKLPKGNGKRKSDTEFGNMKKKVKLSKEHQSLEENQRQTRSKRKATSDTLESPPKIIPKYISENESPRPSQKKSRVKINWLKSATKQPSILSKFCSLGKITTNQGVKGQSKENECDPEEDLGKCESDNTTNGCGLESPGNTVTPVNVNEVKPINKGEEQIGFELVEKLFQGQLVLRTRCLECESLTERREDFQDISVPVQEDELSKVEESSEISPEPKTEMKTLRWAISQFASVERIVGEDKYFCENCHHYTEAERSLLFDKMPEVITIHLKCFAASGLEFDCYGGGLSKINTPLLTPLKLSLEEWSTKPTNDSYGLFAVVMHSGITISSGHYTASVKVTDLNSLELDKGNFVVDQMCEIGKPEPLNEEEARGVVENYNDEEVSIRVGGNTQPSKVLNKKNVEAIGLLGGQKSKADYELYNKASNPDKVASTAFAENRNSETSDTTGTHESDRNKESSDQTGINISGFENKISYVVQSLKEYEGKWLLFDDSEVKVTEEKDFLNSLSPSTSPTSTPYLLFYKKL
3',5'-cyclic-AMP phosphodiesterase 4B (Homo sapiens), sequence (Q07343 whole entry, looked up): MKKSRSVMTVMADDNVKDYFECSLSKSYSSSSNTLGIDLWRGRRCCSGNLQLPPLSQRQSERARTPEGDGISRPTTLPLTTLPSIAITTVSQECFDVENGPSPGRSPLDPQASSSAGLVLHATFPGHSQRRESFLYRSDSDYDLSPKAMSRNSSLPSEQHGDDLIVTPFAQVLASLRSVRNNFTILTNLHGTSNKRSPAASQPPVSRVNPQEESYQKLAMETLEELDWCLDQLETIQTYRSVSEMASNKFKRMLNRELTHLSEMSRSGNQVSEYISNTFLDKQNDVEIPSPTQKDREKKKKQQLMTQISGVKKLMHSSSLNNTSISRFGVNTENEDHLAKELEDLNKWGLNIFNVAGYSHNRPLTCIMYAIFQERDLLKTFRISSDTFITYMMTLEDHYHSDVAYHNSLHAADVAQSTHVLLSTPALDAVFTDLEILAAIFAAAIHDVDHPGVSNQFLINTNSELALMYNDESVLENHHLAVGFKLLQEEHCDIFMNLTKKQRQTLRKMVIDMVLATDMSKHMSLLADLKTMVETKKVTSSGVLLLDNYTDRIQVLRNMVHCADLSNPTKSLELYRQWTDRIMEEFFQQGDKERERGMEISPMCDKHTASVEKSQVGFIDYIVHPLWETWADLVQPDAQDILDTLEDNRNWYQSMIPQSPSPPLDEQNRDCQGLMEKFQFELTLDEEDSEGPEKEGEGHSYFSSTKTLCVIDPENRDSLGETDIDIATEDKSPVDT

CC(=O)O[C@H]1C[C@@]2(C)[C@H](C[C@@H](O)[C@H]3[C@@]4(C)CC[C@@H](O)[C@@H](C)[C@H]4CC[C@@]32C)C1=C(CCC=C(C)C)C(=O)O
inactive: outcome [1] | Potency [2] > 20.6 µM | Potency [3] > 20.6 µM | outcome [4] | activity change, negative = inhibition ([5]; at 25.7 µM (top of the series)) -3.43% | Potency [6] | outcome [7] | activity, negative = inhibition ([8]; at 28.7 µM (top of the series), parasite line A) 7.93% | activity, negative = inhibition ([8]; at 28.7 µM (top of the series), parasite line B) 2.16% | Potency [9] | Potency [10] | Potency [11] | Potency [12] | Potency [13] | Potency [14] | Potency [15] | Potency [16] | Potency [17] | Potency [18] | Potency [19]
-6.42%: max response [5, 22]
-3.61%: max response [5, 21]

C[C@@H](CN1c2ccccc2Sc2ccccc21)N(C)C
-13.4%: max response [5, 22]
inactive: outcome [1] | outcome [4] | activity change, negative = inhibition ([5]; at 25.7 µM (top of the series)) -3.2% | Potency [6]
-10.2%: max response [5, 21]

Nc1ncn([C@H]2O[C@@H](CO)[C@@H](O)[C@@H]2O)c(=O)n1
-3.14%: max response [5, 21]
inactive: Potency [2] > 20.6 µM | Potency [3] > 20.6 µM | Potency [20] | outcome [4] | activity change, negative = inhibition ([5]; at 25.7 µM (top of the series)) -7.35% | Potency [6]
-7.83%: max response [5, 22]

C1CCC(C(C[C@@H]2CCCCN2)C2CCCCC2)CC1
-11.9%: max response [5, 21]
inactive: outcome [1] | Potency [2] > 20.6 µM | Potency [3] > 20.6 µM | Potency [20] | activity change, negative = inhibition ([5]; at 25.7 µM (top of the series)) -4.85% | Potency [6]
-15.6%: max response [5, 22]

CO/N=C(\C(=O)N[C@@H]1C(=O)N2C(C(=O)O)=C(COC(N)=O)CS[C@@H]12)c1ccco1
inactive: outcome [1] | Potency [2] > 20.6 µM | Potency [3] > 20.6 µM | Potency [20] | outcome [4] | activity change, negative = inhibition ([5]; at 25.7 µM (top of the series)) 1.43% | Potency [6]
-2.21%: max response [5, 22]
-5.14%: max response [5, 21]

CC(C)(C)NC[C@H](O)COc1cccc2c1C[C@@H](O)[C@@H](O)C2
inactive: outcome [1] | Potency [2] > 20.6 µM | Potency [3] > 20.6 µM | outcome [4] | activity change, negative = inhibition ([5]; at 25.7 µM (top of the series)) -2.96% | Potency [6] | outcome [7] | activity, negative = inhibition [8, 23] 4.79% | activity, negative = inhibition [8, 24] 2.07% | Potency [9] | Potency [10] | Potency [11] | Potency [12] | Potency [13] | Potency [14] | Potency [15] | Potency [16] | Potency [17] | Potency [18] | Potency [19]
-8.96%: max response [5, 21]
-13.2%: max response [5, 22]

CCC(=O)OCC(=O)[C@@]1(OC(=O)CC)[C@H](C)C[C@@H]2[C@@H]3[C@H]([C@@H](O)C[C@@]21C)[C@]1(C)C=CC(=O)C=C1C[C@@H]3Cl
-9.62%: max response [5, 21]
inactive: Potency [20] | outcome [4] | activity change, negative = inhibition ([5]; at 25.7 µM (top of the series)) -4.84% | outcome [7] | Potency [9] | Potency [10] | Potency [11] | Potency [14] | Potency [16]
active: Potency [2] 0.00423 µM
-12.3%: max response [5, 22]

CC(C)(C)NC(=O)[C@@H]1C[C@H]2CCCC[C@@H]2CN1C[C@H](O)[C@H](Cc1ccccc1)NC(=O)[C@@H](CC(N)=O)NC(=O)c1ccc2ccccc2n1
-0.968%: max response [5, 22]
inactive: outcome [1] | Potency [2] > 20.6 µM | Potency [3] > 20.6 µM | Potency [20] | outcome [4] | activity change, negative = inhibition ([5]; at 25.7 µM (top of the series)) -0.923%
1.41%: max response [5, 21]

CS(=O)(=O)c1ccc([C@H](O)[C@H](CF)NC(=O)C(Cl)Cl)cc1
1.07%: max response [5, 21]
inactive: outcome [1] | Potency [2] > 20.6 µM | Potency [3] > 20.6 µM | outcome [4] | activity change, negative = inhibition ([5]; at 25.7 µM (top of the series)) 1.06% | outcome [7]
2.55%: max response [5, 22]

C/C(=C\CNc1ncnc2nc[nH]c12)CO
3.25%: max response [5, 22]
inactive: Potency [2] > 46 µM | Potency [3] > 46 µM | Potency [20] | outcome [4] | activity change, negative = inhibition ([5]; at 57.5 µM (top of the series)) -1.3%
4.12%: max response [5, 21]

CC(C)CC(=O)N[C@H](C(=O)N[C@H](C(=O)N[C@@H](CC(C)C)[C@H](O)CC(=O)N[C@@H](C)C(=O)N[C@@H](CC(C)C)[C@H](O)CC(=O)O)C(C)C)C(C)C
20.1%: max response [5, 21]
inactive: outcome [1] | outcome [4] | activity change, negative = inhibition ([5]; at 25.7 µM (top of the series)) 1.03% | Potency [6]
8.75%: max response [5, 22]

C=Cc1c(C)c2cc3nc(cc4[nH]c(cc5nc(cc1[nH]2)C(C)=C5CCC(=O)O)c(CCC(=O)OC)c4C)[C@@]1(C)C3=CC=C(C(=O)OC)[C@H]1C(=O)OC (tested in a mixture with another compound)
2.29%: max response [5, 22]
3.74%: max response [5, 21]
active: Potency [20] 0.316 µM [activator] | Potency ([8]; parasite line A) 10 µM | Potency ([8]; parasite line B) 5.62 µM | Potency [19] 5.01 µM
inactive: Potency [2] > 20.6 µM | Potency [3] > 20.6 µM | outcome [4] | activity change, negative = inhibition ([5]; at 25.7 µM (top of the series)) 1.23% | outcome [7] | Potency [9] | Potency [10] | Potency [11] | Potency [12] | Potency [13] | Potency [14] | Potency [15] | Potency [16]

C=C1C[C@@]23C[C@]1(O)CC[C@@H]2[C@]12C=C[C@@H](O)[C@](C)(C(=O)O1)[C@H]2[C@H]3C(=O)O
0.159%: max response [5, 21]
3.63%: max response [5, 22]
inactive: outcome [1] | Potency [2] > 20.6 µM | Potency [3] > 20.6 µM | Potency [20] | outcome [4] | activity change, negative = inhibition ([5]; at 25.7 µM (top of the series)) 1.67% | Potency [6]

O=C(O)COCCN1CCN([C@@H](c2ccccc2)c2ccc(Cl)cc2)CC1
inactive: outcome [1] | Potency [20] | outcome [4] | activity change, negative = inhibition ([5]; at 25.7 µM (top of the series)) 0.348% | outcome [7] | activity, negative = inhibition [8, 23] -5.9% | activity, negative = inhibition [8, 24] 11.4% | Potency [9] | Potency [10] | Potency [11] | Potency [12] | Potency [13] | Potency [14] | Potency [15] | Potency [16] | Potency [17] | Potency [18] | Potency [19]
-9.07%: max response [5, 21]
-7.35%: max response [5, 22]

COC(=O)[C@@H]1[C@@H]2C[C@H]3c4[nH]c5cc(OC)ccc5c4CCN3C[C@@H]2C[C@H](OC(=O)/C=C\c2cc(OC)c(OC)c(OC)c2)[C@H]1OC
-4.11%: max response [5, 21]
-3.85%: max response [5, 22]
inactive: outcome [1] | Potency [2] > 20.6 µM | Potency [3] > 20.6 µM | outcome [4] | activity change, negative = inhibition ([5]; at 25.7 µM (top of the series)) -1.81% | Potency [6] | outcome [7] | Potency [10] | Potency [11] | Potency [16] | Potency [17]
